Test [1] addresses Albumin (Bos taurus) (UniProt P02769). As to the kind of experiment: compounds binding labelled BSA control protein – biochemical, small-molecule microarray, Alexa647 label, 635/667 nm fluorescence, artefact control for SMM control protein annotation, profiling panel (AID 1118).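 Further: score merges 667 nm emission intensity and signal-to-noise per printed compound spot.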 As to conditions: BSA-A647 binding, fluorescence 635 nm, higher = more signal.
Test [2] can be described thus: probe aXIP binding to arrayed compounds – biochemical, NeuroSMM set, 635/667 nm fluorescence, primary screen (AID 1119).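 Further: probe is the protein aXip251-270 applied at 1 µg/mL to compound-printed slides; binding of probe to printed compounds measured as 667 nm fluorescence plus signal to noise.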 To be noted: small-molecule microarray, higher = more signal, called active from +8 up or from −8 down.
Test [3] can be described thus: probe aNOTCH3 binding on compound microarray – biochemical, small-molecule microarray, 635/667 nm fluorescence, primary screen (AID 1120).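 Further: probe is a biotin-tagged antibody raised against NOTCH3 rather than NOTCH3 protein; score merges spot fluorescence near 667 nm with spot signal to noise.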 As to conditions: higher = more signal.
Test [4] in a line: probe aNOTCH2 binding on compound microarray – biochemical, small-molecule microarray, 635/667 nm fluorescence, primary screen (AID 1121).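 Further: score merges feature fluorescence read at 667 nm with its signal to noise.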 As to conditions: higher = more signal.
In test [5] the target is Carbonic anhydrase 2 (Homo sapiens) (UniProt P00918). As to the kind of experiment: compounds binding carbonic anhydrase 2 – biochemical, small-molecule microarray, Alexa647-labelled CAII, profiling panel (AID 1122). As to conditions: CAII-A647 binding fluorescence, higher = more signal.
Test [6] in a line: COS7 lysate on small-molecule microarray, probe aHis, 635 nm (AID 1123).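 Further: z-score combines 667nm fluorescence intensity with signal-to-noise per printed compound spot.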 To be noted: COS7 cell lysate, fluorescence, higher = more signal.
The nature of test [7]: probe aLAP1 signal on lysate-treated microarray – cell lysate, small-molecule microarray, COS7 lysate, primary screen (AID 1124).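 Further: lysate comes from COS7 cells expressing LAP1 and is applied at 0.3 µg/mL; score merges spot fluorescence near 667 nm with signal-to-noise over triplicate slides.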 To be noted: probe aLAP1, fluorescence, higher = more signal.
The subject of test [8] is Sam68 (KHDRBS1). Briefly: compounds binding KHDRBS1 protein – biochemical, small-molecule microarray, 635 nm fluorescence, primary screen (AID 1125).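 Further: score merges 667 nm channel intensity with signal to noise over triplicate slides.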 As to conditions: higher = more signal.
For test [9], the system named is Chordin-like protein 2 (CHRDL2). Briefly: compounds binding chordin-like 2 – biochemical, small-molecule microarray, 635 nm fluorescence, primary screen (AID 1126).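 Further: printed compound slides probed with Chrdl2 protein at 4 µg/mL for 1 h at 4 C; score merges 667 nm emission intensity with signal to noise over three replicate slides.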 To be noted: fluorescence 635 nm, higher = more signal.
In test [10] the target is Concanavalin-A (Canavalia ensiformis) (UniProt P02866). Briefly: compounds binding concanavalin A lectin – biochemical, small-molecule microarray, Alexa647 label, 635 nm, artefact control for SMM control protein annotation, primary screen (AID 1127).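 Further: z combines 667 nm emission intensity with signal-to-noise across three replicate slides.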 As to conditions: ConA-A647 binding fluorescence, higher = more signal.

The source of these data is PubChem BioAssay.

SMILES strings stand for the structures. The source made the active and inactive calls.

Chain of Albumin (Bos taurus) (P02769 whole entry, looked up): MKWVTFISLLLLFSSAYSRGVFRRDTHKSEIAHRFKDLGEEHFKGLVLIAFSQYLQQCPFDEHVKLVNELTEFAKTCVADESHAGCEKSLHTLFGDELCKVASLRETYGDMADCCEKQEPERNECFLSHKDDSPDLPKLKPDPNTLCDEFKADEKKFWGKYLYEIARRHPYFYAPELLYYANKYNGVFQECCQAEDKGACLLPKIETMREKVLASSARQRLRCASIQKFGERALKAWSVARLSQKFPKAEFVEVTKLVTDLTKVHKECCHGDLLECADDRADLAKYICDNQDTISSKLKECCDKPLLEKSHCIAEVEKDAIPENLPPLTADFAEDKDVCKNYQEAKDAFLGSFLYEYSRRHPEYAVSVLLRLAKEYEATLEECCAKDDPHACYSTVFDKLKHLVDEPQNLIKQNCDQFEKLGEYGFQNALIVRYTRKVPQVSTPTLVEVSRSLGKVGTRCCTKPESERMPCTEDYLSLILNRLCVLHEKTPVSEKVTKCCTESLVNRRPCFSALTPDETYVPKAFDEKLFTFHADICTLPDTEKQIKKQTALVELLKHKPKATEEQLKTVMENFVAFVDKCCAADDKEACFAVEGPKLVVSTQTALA
Chain of Concanavalin-A (Canavalia ensiformis) (P02866 whole entry, looked up): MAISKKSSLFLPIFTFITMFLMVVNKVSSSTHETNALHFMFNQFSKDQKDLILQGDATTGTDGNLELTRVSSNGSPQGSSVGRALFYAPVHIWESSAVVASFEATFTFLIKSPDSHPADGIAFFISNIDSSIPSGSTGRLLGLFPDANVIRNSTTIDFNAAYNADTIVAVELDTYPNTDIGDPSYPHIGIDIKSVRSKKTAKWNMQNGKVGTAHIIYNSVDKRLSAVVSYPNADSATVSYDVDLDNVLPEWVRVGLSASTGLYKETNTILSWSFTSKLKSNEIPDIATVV

Turning to `COC(=O)C1(Cc2ccccc2)C=C2C(=C(C(C)C)C(=O)C2C)CN1` (stereo not given), the composite z-score in [1] turned out to be 0.628; in test [3] it was 0.183; in [4] it was 0.168; in test [5], 0.676; in test [6], 1.62; in test [7], 0.6. For the same molecule, the composite z-score in [8] was -1.52; in test [9] it was -1.3; in [10], -1.83. In addition, the composite Z-score in test [2] is 2.34 (inactive).
Regarding `C=CCN1C(=O)[C@]2(CC=C)N=C(c3ccc(OCCCO)cc3)O[C@@H]2c2ccccc21`, the composite z-score in test [1] is 0.93; in [3], 0.193; in test [4], -0.0648; in test [5] it was 0.675; in [6] it was 1.35; in test [7], 0.053. The composite z-score came to 1.33 in test [8], 0.689 in [9] and 1.14 in test [10]. Further, in test [2], the composite Z-score was 1.66 (inactive).
`O=C1NC(=O)C2C1C=CC(C(O)c1ccc(Br)cc1)N2Nc1ccccn1` (stereo not given): the composite z-score in [1] is 0.849; in test [3], 0.327; in test [4], 0.176; in test [5] it was 0.822; in [6] it was 0.991; in test [7], 0.74. Besides, the composite z-score in test [8] was determined as 0.0126; in test [9], 0.913; in test [10], 0.48. In addition, the composite Z-score in test [2] is -0.838 (inactive).
Turning to `[N-]=[N+]=NCc1ccccc1C[C@@]1(C(=O)NCCN2CCOCC2)N=C(c2ccc(OCCCO)cc2)O[C@@H]1c1ccccc1N=[N+]=[N-]`, the composite z-score in test [1] was 0.678; in [3] it was 0.163; in [4], -0.116; in [5] it was 0.419; in test [6], 1.6; in [7], 0.276. The values for the composite z-score in [8], in test [9] and in test [10] were 1.3, -0.396 and 1.09, respectively. Further, the composite Z-score in test [2] is 0.653 (inactive).
With `NCCCCCCNC(=O)[C@H]1C[C@H]2C(=O)N[C@@H](Cc3ccccc3)C(=O)N2[C@H]1c1ccc(O)cc1`, the composite z-score in test [1] was 0.855; in test [3], -0.0048; in test [4], -0.176; in [5], 0.778; in [6] it was 0.734; in [7] it was 0.205. Besides, the composite z-score in [8] is 1.03; in test [9], -0.14; in test [10], 1.2. Further, the composite Z-score in test [2] is 0.126 (inactive).
On to `O=C(O)[C@H](Cc1ccccc1)n1cc(-c2ccccn2)nn1`, for which the composite z-score in test [1] was 0.672; in [3] it was -0.0311; in test [4], -0.1; in [5] it was 0.285; in [6], 0.383; in test [7] it was 0.132. Besides, the composite z-score was 0.614 in test [8], 0.129 in [9] and 0.862 in test [10]. Moreover, in test [2], the composite Z-score is -0.341 (inactive).
On to `COCC(=C=CC[C@H](O)c1cccc(OCCO)c1)C[C@H](O)c1ccccn1`, for which the composite z-score is 0.0722 in [1]; -0.004 in test [3]; -0.145 in test [4]; 0.778 in test [5]; 3.79 in test [6]; 0.369 in [7]. Also, the composite z-score is 0.52 in test [8], -0.0575 in test [9] and 0.102 in test [10]. Also, in [2], the composite Z-score was -0.0402 (inactive).
Take `CC(C)C(CO)N1C(=O)[C@]2(C)C3C(=O)OCCC/C=C\[C@H]3OC23C=CCN(c2ccc(Cl)cc2)C(=O)[C@@H]13` (stereo not given in full): the composite z-score is -0.187 in test [1]; -0.157 in test [3]; -0.164 in [4]; 0.853 in [5]; 3.39 in test [6]; 0.32 in [7]. Moreover, the composite z-score was 0.36 in [8], -0.883 in test [9] and -0.522 in test [10]. Besides, the composite Z-score in test [2] was -0.132 (inactive).
Regarding `COc1cc2c(cc1O)C(C)N(Cc1cc3c(cc1Br)OCO3)CC2` (stereo not given), the composite z-score was -0.0769 in test [1]; -0.119 in test [3]; -0.0924 in test [4]; 0.887 in [5]; 0.578 in [6]; 0.349 in [7]. The composite z-score in test [8] was -0.309; in [9] it was -0.55; in test [10] it was -0.251. Besides, the composite Z-score in test [2] is 2.1 (inactive).
`C=C(COC)/C(=C/C[C@@H](OC(=O)c1ccncc1)c1ccc(OCCO)cc1)c1cnc2ccccc2c1`: the composite z-score in [1] is 0.646; in [3], 0.321; in [4], -0.0804; in test [5], 0.854; in test [6], 0.514; in test [7], 0.39. Moreover, the composite z-score was determined as 1.31 in [8], 1.53 in test [9] and 1.15 in [10]. Moreover, the composite Z-score in test [2] was -0.41 (inactive).
For the molecule `COC(=O)C1(Cc2ccccc2)C=C2C(=C(c3ccccc3)C(=O)C2C)CN1` (stereo not given), the composite z-score came out at 0.544 in [1]; 1.59 in [3]; 0.839 in test [4]; 0.725 in [5]; 2.3 in test [6]; 0.906 in [7]. Further, the values for the composite z-score in test [8], in test [9] and in [10] were -0.305, 0.0887 and -1.56, respectively. Further, the composite Z-score in test [2] is 0.257 (inactive).
For `Cc1ccc(S[C@]2(C(=O)NC(C)C)CC(=O)N(C3Cc4ccccc4C3)[C@@H]2c2ccc(CO)cc2I)cc1`, the composite z-score was -0.25 in [1]; -0.641 in [3]; -0.359 in [4]; 0.825 in test [5]; 3.04 in [6]; 0.387 in test [7]. The composite z-score in test [8] is 0.318; in test [9], 0.02; in test [10], -0.181. Also, the composite Z-score in test [2] is 0.0777 (inactive).
For the molecule `CN(C)CCCCNC(=O)[C@H]1C[C@H]2C(=O)N[C@@H](CCCCN(C)C)C(=O)N2[C@H]1c1cccc(OCCO)c1`, the composite z-score in [1] is 0.418; in [3], 0.0691; in test [4], -0.237; in [5], 0.18; in test [6], 2.21; in test [7], 0.518. Moreover, the composite z-score was determined as 1.31 in test [8], 1.39 in test [9] and 1.14 in test [10]. For the same molecule, the composite Z-score in test [2] was -1 (inactive).
On to `C=CCOC(=O)[C@H]1[C@@H]2C(=O)O[C@@H](c3ccccc3)[C@@H](c3ccccc3)N2[C@@H](c2ccc(OCCOC(=O)[C@H]3C[C@H]4C(=O)N[C@@H](Cc5ccccc5)C(=O)N4[C@H]3c3ccc(O)cc3)cc2)[C@]12C(=O)Nc1ccc(I)cc12`, for which the composite z-score in test [1] was -0.175; in test [3], 0.189; in test [4], -0.11; in [5], 0.28; in test [6], 1.78; in test [7], 0.428. In addition, the composite z-score in test [8] turned out to be 1.3; in test [9], 1.23; in test [10] it was 1.14. Further, the composite Z-score in test [2] is 0.341 (inactive).
